# Reference: PubChem BioAssay (EPA / NIEHS)
# Results filed as inconclusive are left out. More than one record can exist for a structure, and the calls need not agree. Active and inactive are the calls of the source. How the source made its calls, unless noted: active means hit-call score of the fitted dose curve at least 0.9, where 1 is the maximum; inactive means score below 0.9.
# Assays:
# [1] = CCTE_Deisenroth_5AR_NBTE_donor: CCTE's 5alpha-reductase NanoBRET Target Engagement Assay […], Deisenroth Lab (AID 2284319); details: actives raise or lower the signal
# Method in brief: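 In this secondary endpoint, donor luminescence from SRD5A2-NanoLuc in transfected HEK293T flags artifacts. Test chemical (10 nM - 29.9 uM) is present five hours, tracer the last two; mock-tracer wells run plate-matched; data fitted bidirectionally against DMSO.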
# [2] = CCTE_Deisenroth_5AR_NBTE_acceptor: CCTE's 5alpha-reductase NanoBRET Target Engagement Assay - Autofluorescence Screen, Deisenroth Lab (AID 2284321); details: actives raise or lower the signal;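 further: compound fluorescence in the acceptor channel under 460 nm excitation flags autofluorescence artifacts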
# Method in brief: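 HEK293T cell-based NanoBRET assay read 5 h after dosing; this acceptor channel serves as an autofluorescence artifact screen. Chemicals at nominal 100 uM were scanned in three independent runs (n=3), excitation 460 nm. Fitting was bidirectional versus DMSO baseline.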
# [3] = tested on: SRD5A2 (gene 6716); experiment: CCTE_Deisenroth_5AR_NBTE_ratio: CCTE's 5alpha-reductase NanoBRET Target Engagement Assay - Ratio, Deisenroth Lab (AID 2284322); details: actives raise or lower the signal
# Method in brief: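 HEK293T cells transiently expressing an SRD5A2-NanoLuc fusion (20 h post-transfection) were exposed to test chemical (10 nM - 29.9 uM, 8 points) for 3 h, then testosterone tracer for a further 2 h. Acceptor/donor BRET ratio was fitted bidirectionally against DMSO baseline.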
# [4] = CCTE_Mundy_HCI_iCellGluta_NOG_NeuriteLength: CCTE's Neurite Outgrowth Assay in iCellGluta cells for Neurite Length, Mundy Lab (AID 2284318; active means hit-call score of the fitted dose curve at least 0.9, where 1 is the maximum)
# Method in brief: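 Automated high-content imaging of betaIII-tubulin (Alexa Fluor-488) and Hoechst-stained cells gave neurite length, normalized to the DMSO baseline.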
# [5] = IUF_NPC1_cytotoxicity_72hr: Cytotoxicity Assessment at 72 hours in the Leibniz Research Institute for Environmental Medicine (IUF) Neural Progenitor Cell Proliferation Assay (NPC1) (AID 2284332; active means hit-call score of the fitted dose curve at least 0.9, where 1 is the maximum;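 further: rising LDH signal means more cytotoxicity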)
# Method in brief: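 Cytotoxicity by LDH membrane-integrity assay on medium supernatants, fluorescence via resazurin reduction, after 3-day single exposure of primary hNPC spheres at 37C, pH 7.2-7.6 with growth factors. Fitted upward against baseline.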
# [6] = TAMU_PeakParms_SingleDonor1434_Asystole: Texas A&M University (TAMU) 1.5-hr Human Induced Pluripotent Stem Cell (iPSC)-derived Cardiomyocytes Calcium (Ca+2) Flux Assay for Cardiotoxicity: Asystole (quiescence of beating) (AID 2284328; active means hit-call score of the fitted dose curve at least 0.9, where 1 is the maximum)
# Method: TAMU_PeakParms is a cell-based, multiplexed-readout assay that uses iPSC-derived cardiomyocytes with measurements taken at 1.5 hours after chemical dosing in a microplate: 384-well plate.TAMU_PeakParms_SingleDonor1434_Chronotopy is a phenotype derived from the peak.freq.avg parameter and uses an EC95 as its POD (95% decrease in beat rate, compared to controls). Peak.Freq.Avg measures the average peak frequency, in beats per second, using Fluorescence intensity as a functional reporter from Calcium (Ca+2) flux assay technology. There is no preprocessing performed on the data used to model this phenotype.Data from the assay component TAMU_PeakParms_SingleDonor1434_Asystole was analyzed into 1 assay endpoint. This assay endpoint, TAMU_PeakParms_SingleDonor1434_Asystole, was analyzed in the positive analysis fitting direction relative to DMSO as the negative control and baseline of activity. Using a type of functional reporter, loss-of-signal activity can be used to understand changes in the cardiac function. To generalize the intended target to other relatable targets, this assay endpoint is annotated to the cardiomyocyte function intended target family, where the subfamily is cessation of beating.
# Each test compound from the chemical master plates was transferred into new tissue culture-treated 384-well microplates using acoustic dispensing (Labcyte Echo 550, Beckman Coulter, Indianapolis, IN) in amounts that would result in 5x concentrations (1, 5, 50, 500 uM) in the working plate in a final volume of 50 uL. Chemicals were randomly divided into 16 separate 384-well plates for screening such that the outer-most wells were left empty (308 wells were used on each plate). Fifteen of the plates contained unique test chemicals (n = 65 chemicals, 4 concentrations, one replicate each), positive controls (n = 10 chemicals, one concentration, 3 replicates each), vehicle (0.5% DMSO, n = 12), and media-only (n = 6) wells. Plate 16 contained test chemicals (n = 54 chemicals, 4 concentrations, one replicate each), inter-plate replicates (n = 11 chemicals with replicates, 4 concentrations, one replicate each), and the same design of positive controls and vehicle- and media-only wells as other plates. These plates were stored at -80C until the day of the assay. On assay day, the 5x concentrated chemical working plate was prepared by adding 50 uL cardiomyocyte maintenance medium containing 2.5% v/v DMSO to each well of the microplates. Then, 12.5 uL of 5x concentrated test chemical solution was added to the test plate to yield final concentrations of 0.2, 1, 10, and 100 uM in 0.5% v/v DMSO using the liquid handling robotics of the FLIPR Tetra. FLIPR Tetra settings were optimized to mix and then transfer test chemicals to the microplate at height = 40 uL, speed = 1 uL/sec, and removal speed = 6 mm/sec, resulting in a total volume of 62.5 uL/well with 0.5% v/v DMSO in cardiomyocyte maintenance medium. Immediately after chemical transfer, cells were incubated 37C and 5% CO2 for 90 minutes. Next, the total volume of cell culture medium containing Ca2+ dye (from the Ca2+ flux assay conducted first) was aspirated and replaced with 25 uL/well pre-warmed staining solution with fluorescent probes for nuclei and mitochondria (2.2 ug/mL Hoechst 33342 and 0.2 uM MitoTracker Orange in cardiomyocyte maintenance medium with 1:500 penicillin/streptomycin solution). […]
# [7] = tested on: Brachyury (BRA) Protein Expression, Deisenroth Lab, TBXT (gene 6862); experiment: CCTE_Deisenroth_DEVTOX-GLR_legacy_Bra: (Legacy) CCTE's DevTox GLR-Endo Assay Evaluation of Brachyury (BRA) Protein Expression, Deisenroth Lab (AID 2284329)
# Method in brief: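 Readout: percent Bra+ cells by high-content fluorescence imaging, Bra+ meaning mean intensity 5x BMAD over pluripotent control median. RUES2-GLR cells dosed twice over 48 h differentiation; DMSO-control median subtracted before concentration-response fitting.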
# [8] = CCTE_Deisenroth_DEVTOX-GLR_legacy_CellCount: (Legacy) Viability Assessment in CCTE's DevTox GLR-Endo Assay, Deisenroth Lab (AID 2284331); details: actives raise or lower the signal
# Method in brief: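 Seed RUES2-GLR 24 h; differentiate 48 h, dosing at 0 and 24 h; fix, stain nuclei; image 5 fields/well; count nuclei. Conc. 1 nM - 200 uM, single technical replicate, n=4 experiments; bidirectional fit vs 0.2% DMSO.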
# [9] = VALA_MIGHUV1_ScratchOnly_WoundArea: VALA Sciences human Umbilical Vein Endothelial Cell Migration (MIGHUV) Assay, Area of Scratch Wound Inhibited Recovery (AID 2284336; active means hit-call score of the fitted dose curve at least 0.9, where 1 is the maximum)
# Method in brief: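 Wound area remaining after 24 h recovery imaged by Hoechst nuclear fluorescence in scratched HUVEC cultures, chemicals added within 30 min of scratching across a 6-point series. Gain of signal fitted against 0.1% DMSO; cytochalasin D positive control.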
# [10] = VALA_TUBIPS_Antagonist_CellCount: Viability Assessment in the VALA Sciences human iPS-derived Endothelial Tubule Formation (TUBIPS) Antagonism Assay (AID 2284335; active means hit-call score of the fitted dose curve at least 0.9, where 1 is the maximum)
# Method: VALA_TUBIPS_Agonist is a cell-based, multiplexed assay that uses human iPS-derived endothelial cells (iPSC). Measurements were taken 72 hours after chemical dosing in a 96-well plate.VALA_TUBIPS_Antagonist_CellCount is the one of two assay components measured from the VALA_TUBIPS_Antagonist assay. It is designed to make measurements of viability, a form of viability reporter, as detected with fluorescence intensity signals by HCS Fluorescent Imaging technology. Data from the assay component VALA_TUBIPS_Antagonist_CellCount was analyzed at the endpoint, VALA_TUBIPS_Antagonist_CellCount, in the positive analysis fitting direction relative to DMSO as the negative control and baseline of activity. Using a type of viability reporter, loss-of-signal activity can be used to understand viability. To generalize the intended target to other relatable targets, this assay endpoint is annotated to the cell cycle intended target family, where the subfamily is cell count.
# This HUVEC-HDF assay was designed to detect chemical suppression of tubulogenesis, i.e. antagonism. To measure tubulogenesis antagonism, HUVEC cells were co-cultured with HDF cells at a 1:3 ratio for 3-days in 10 ng/ml VEGF (i.e., favorable conditions with growth factors), then changed to assay medium containing 10 ng/ml VEGF and ToxCast compounds for an additional 3-day period. […]
smiles,measurement,setting,value
O=c1[nH]sc2ccccc12,AC50,[1],81.2 µM (active)
same,AC50,[2],82.8 µM (active)
same,AC50,[3],75 µM (active)
O=C(O)Cc1cc(I)c(Oc2ccc(O)c(I)c2)c(I)c1,AC50,[1],28.2 µM (active)
same,AC50,[2],14.3 µM (active)
same,AC50,[3],77.3 µM (active)
O=C1O[C@H]([C@@H](O)CO)C(O)=C1O,outcome,[4],inactive
same,outcome,[5],inactive
CC/C(=C(/CC)c1ccc(O)cc1)c1ccc(O)cc1,outcome,[6],inactive
same,AC50,[7],1.3 µM (active)
same,AC50,[8],1.54 µM (active)
CN1C(=O)CC[C@H]1c1cccnc1,outcome,[1],inactive
same,outcome,[2],inactive
same,outcome,[3],inactive
CO[C@H]1/C=C/O[C@@]2(C)Oc3c(C)c(O)c4c(O)c(c(/C=N/N5CCN(C)CC5)c(O)c4c3C2=O)NC(=O)/C(C)=C\C=C\[C@H](C)[C@H](O)[C@@H](C)[C@@H](O)[C@@H](C)[C@H](OC(C)=O)[C@@H]1C,AC50,[1],50 µM (active)
same,outcome,[2],inactive
same,AC50,[3],54.3 µM (active)
same,AC50,[7],89.7 µM (active)
COc1cc(C(=O)NC2CCN(C)CC2)ccc1Nc1ncc2c(n1)N(C1CCCC1)CC(F)(F)C(=O)N2C,outcome,[1],inactive
same,outcome,[2],inactive
same,outcome,[3],inactive
O=C(Nc1ccc(Cl)cc1)Nc1ccc(Cl)c(Cl)c1,outcome,[9],inactive
CN1C(=O)N(c2ccccc2Br)Cc2cnc(Nc3ccc4c(c3)OCC(CO)O4)nc21 (stereo unspecified),outcome,[1],inactive
same,outcome,[2],inactive
same,outcome,[3],inactive
CCCCOC(=O)c1ccc(O)cc1,AC50,[7],100 µM (active)
same,AC50,[8],38.2 µM (active)
NCc1cccc(C2CCN(C(=O)c3ccc(C#Cc4ccccc4F)o3)CC2)c1,outcome,[1],inactive
same,outcome,[2],inactive
same,outcome,[3],inactive
OCCO,outcome,[7],inactive
same,outcome,[8],inactive
CCN(CC)C(=O)c1cc(S(=O)(=O)Cc2ccccc2)c(N2CCC(c3ccccc3)CC2)cc1N(CC)CCN(C)C,AC50,[1],10 µM (active)
same,outcome,[1],inactive
same,outcome,[2],inactive
same,AC50,[3],17.3 µM (active)
same,outcome,[3],inactive
CCCCCCCCOC(=O)c1cc(O)c(O)c(O)c1,AC50,[1],74.7 µM (active)
same,AC50,[2],61.4 µM (active)
same,AC50,[3],1.59 µM (active)
same,outcome,[10],inactive
CCCOC(=O)c1cc(O)c(O)c(O)c1,outcome,[6],inactive
CCN(Cc1cccc(S(=O)(=O)O)c1)c1ccc(C(=C2C=CC(=[N+](CC)Cc3cccc(S(=O)(=O)O)c3)C=C2)c2ccccc2S(=O)(=O)[O-])cc1,outcome,[1],inactive
same,AC50,[2],21.7 µM (active)
same,AC50,[3],2.9 µM (active)
CC(C)(c1cc(Br)c(O)c(Br)c1)c1cc(Br)c(O)c(Br)c1,outcome,[6],inactive
same,outcome,[5],inactive
CN(C[C@@H](CC[N+]12CCC(C3CCCCC3)(CC1)CC2)c1ccc(Cl)c(Cl)c1)C(=O)c1cc(C(F)(F)F)cc(C(F)(F)F)c1,AC50,[1],19.7 µM (active)
same,AC50,[2],16.1 µM (active)
same,AC50,[3],76 µM (active)
O=c1c(-c2ccc(O)cc2)coc2cc(O)cc(O)c12,outcome,[1],inactive
same,outcome,[2],inactive
same,outcome,[3],inactive
CN(C)c1ccc(C(=C2C=CC(=[N+](C)C)C=C2)c2ccc(N(C)C)cc2)cc1,AC50,[1],12.6 µM (active)
same,AC50,[2],4.78 µM (active)
same,AC50,[3],0.593 µM (active)
same,AC50,[6],0.589 µM (active)
CCCCCCCCCCCO,outcome,[1],inactive
same,outcome,[2],inactive
same,outcome,[3],inactive
c1ccc2ccccc2c1,outcome,[6],inactive
